According to PubChem BioAssay (NCI):
The panel holds about 83,000 compounds, 20% with a hit somewhere; the sample as a whole holds those more often.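 Values shown are percent growth following 48 h exposure of cells in 96-well plates to a single concentration of compound; below 10 was considered active.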 Calls of active or inactive are those of the source.

These molecules were tested on SR leukemia (assay: NCI-60 one-dose screen, 48 h (100 = growth as untreated, 0 = no growth, -100 = all killed)). Conditions: 10 µM unless noted.
Experimental: Growth inhibition of the SR human tumor cell line is measured as a screen for anti-cancer activity. Cells are grown in 96 well plates and exposed to the test compound for 48 hours. Compounds are tested at a single concentration, which is 10^-5 M for most compounds. The reported endpoint is percent growth (GI% or GIPRCNT), where numbers from 0 - 100% represent growth inhibition, and numbers from -100% - 0 represent cell death. For example, a value of 40 represents 60% growth inhibition. A value of 0 means no net growth occurred over the course of the experiment. A value of -40 indicates 40% of cells at the beginning of the experiment died by the end of the experiment. A value of -100 means all cells are dead at the end of the experiment.
NCI-60 Human Tumor Cell Lines Screen was performed using the standard one-dose NCI protocol, which is described in more detail at https://dtp.cancer.gov/discovery_development/nci-60/default.htm.
Compounds with GIPRCNT values below 10 were considered active. Activity score was based on GIPRCNT using the following formula: […]
Score is 0 for GIPRCNT values of 100 or above, 50 for GIPRCNT values of 0, and 100 for GIPRCNT values of -100.
c1ccc(-c2nc3sc(C(c4ccccc4)c4ccccc4)nn3c2-c2ccccc2)cc1 was tested, and the growth was 80.6% (inactive).
In the case of CCC1(C(N)=O)CC2C=CC1CC2 (stereo not given), the growth is reported as 109% (inactive).
In the case of O=S1(=O)N(CCNc2nccc(-c3c(-c4cccc(O)c4)nc4sccn34)n2)CCN1Cc1ccccc1, the growth is reported as 55.4% (inactive).
With O=C(O)c1ccc(-n2cc(/C=N/Nc3ccccc3F)c(-c3ccc(O)cc3)n2)cc1 the growth was 73.6% (inactive).
For Nc1nc(Cl)cc(NCCCCNc2cc(Cl)nc(N)n2)n1, the growth was 98.9% (inactive).
With Cc1cc(-c2ccccc2)nc2ccccc12 the growth was 97.1% (inactive).
For NS(=O)(=O)c1ccc(CCN2C(=O)/C(=C\c3ccc(Cl)cc3)C=C2c2ccc(Oc3ccccc3)cc2)cc1, the growth was 45.9% (inactive).
With NC(=S)NNC1CCCCC1 the growth was 99.1% (inactive).
In the case of Nc1ccc(S(=O)(=O)Nc2ccnn2-c2ccccc2)cc1, the growth is reported as 95.5% (inactive).
With O=S(=O)(CCN1CCOCC1)Nc1cc(-c2ccc3ncnc(Nc4ccc(F)c(Cl)c4)c3c2)cnc1Cl the growth was 18.8% (inactive).
With CN1CCN(CC(O)COc2c(Br)c(Br)c(Br)c3c2OC(C)(C)C3)CC1 (stereo not given) the growth was -26.4% (active).
COc1ccc(C(=O)Cn2cnc3c(Nc4cc(C(=O)Nc5ccc(N6CCN(CCO)CC6)cc5)ccc4C)ncnc32)cc1 was tested, and the growth was 83.7% (inactive).
With CSc1ccc(C(=O)C[n+]2cccc(C)c2)cc1 the growth was 106% (inactive).
With O=C(Nc1ccc(-n2cc(-c3ccncc3)c(-c3ccc(O)c(Cl)c3)n2)cc1)Nc1cccc(Cl)c1Cl the growth was 74% (inactive).
In the case of O=C(O)c1ccc2nc(-c3ccc(OCCCCCOc4ccc(-c5nc6ccc(C(=O)O)cc6[nH]5)cc4)cc3)[nH]c2c1, the growth is reported as 120% (inactive).
For CCCCCC/C=N/Nc1ccc([N+](=O)[O-])cn1, the growth was 89.4% (inactive).
In the case of C=C1C(=O)O[C@H]2[C@H]1CC/C(C(=O)Nc1ccc(OC)c(C(N)=O)c1O)=C\CC[C@@]1(C)O[C@@H]21, the growth is reported as 22.3% (inactive).
In the case of CCc1ccc(C2=C/C(=C/c3ccc(Cl)cc3)C(=O)N2CCc2ccc(S(N)(=O)=O)cc2)cc1, the growth is reported as 6.7% (active).
With C=CC(=O)NC(=O)Nc1ccccc1Cl the growth was 39.8% (inactive).
In the case of COc1ccc(NC(=O)COCCOCCNC[C@@H]2C(=O)O[C@H]3[C@H]2CC/C(COC(=O)OC/C2=C/CC[C@@]4(C)O[C@H]4[C@H]4OC(=O)[C@@H](CN(C)C)[C@@H]4CC2)=C\CC[C@@]2(C)O[C@@H]32)c(O)c1C(N)=O, the growth is reported as 0.464% (active).
COc1ccc(/C=C/C(=O)c2ccc(Oc3ncnc4ccccc34)cc2)cc1OC was tested, and the growth was 16.7% (inactive).
In the case of CCOc1ccccc1C(=O)N1CCN(c2cc(Cl)cc(Cl)c2)CC1, the growth is reported as 6.79% (active).
With CCc1cccc(C)c1NC(=O)c1sc2nc3c(cc2c1N)CCCCC3 the growth was 14.4% (inactive).
For COc1cc(/C=C/C(=O)c2ccc(Oc3ncnc4ccccc34)cc2)cc(OC)c1OC, the growth was 38.1% (inactive).
CC(C)(C)OC(=O)N1CCN(CCn2cc(C(F)(F)F)c3c(Cl)ncnc32)CC1 was tested, and the growth was -17.8% (active).
N#CC1=C(N)Oc2c(ccc3ccccc23)C1c1cc(=O)oc2ccc(Cl)cc12 (stereo not given) was tested, and the growth was 22.9% (inactive).
For Cc1cn(-c2cc(C(=O)Nc3cccc(-n4ccc5c(NC(=O)c6ccccc6)nccc54)c3)cc(C(F)(F)F)c2)cn1, the growth was -24.9% (active).
For CC(=S)Nc1ccccc1, the growth was 103% (inactive).
In the case of COCCNC(C(=O)c1ccccc1)c1ccccc1 (stereo not given), the growth is reported as 109% (inactive).
For COc1ccc2c(-c3ccc(F)cc3)c(C#N)c(=NC(C)=O)oc2c1, the growth was 13.7% (inactive).
For COc1ccc(/C(Cl)=N/N=C(\Cl)c2cc(OC)c(OC)c(OC)c2)cc1OC(C)=O, the growth was 77.4% (inactive).
With CC(NCCC(c1ccccc1)c1ccccc1)c1ccccc1 (stereo not given) the growth was -35.6% (active).
Nc1nc(Nc2ccc(OCc3cccc(F)c3)cc2)c2c(n1)[nH]c1ccc(O)cc12 was tested, and the growth was -48.3% (active).
For Nc1nccc2c1ccn2-c1ccc(NC(=O)c2ccc(N3CCOCC3)c(C(F)(F)F)c2)cc1, the growth was 14.9% (inactive).
With O=c1cc(Cl)[nH]c(=O)[nH]1 the growth was 111% (inactive).
For Nc1ncc(-c2ccc3ncnc(Nc4cncc(Cl)c4)c3c2)cn1, the growth was 73.8% (inactive).
For CCOC(=O)NNc1nncc2ccccc12, the growth was 93.3% (inactive).
In the case of Oc1ccc(O)c(-[n+]2ccccc2)c1, the growth is reported as 93.7% (inactive).
O=C(NCCNc1nccc(-c2c(-c3cccc(O)c3)nc3sccn23)n1)Nc1cccc(C(F)(F)F)c1 was tested, and the growth was 59.2% (inactive).
In the case of O=C(C[n+]1cccc(Br)c1)c1ccc2c(c1)CCCC2, the growth is reported as 99.3% (inactive).
